Values joined by “and” are separate entries in the source; they are usually repeats but may differ in a detail not shown here. Equal entries are not always repeated. Records with an inconclusive call do not appear. Some compounds were tested as several samples or in several runs, with calls that do not always agree. Active and inactive are the calls of the source. The call rests on the fitted dose curve; in most records, active means well fitted inhibition curve with a large enough effect; inconclusive means small, poorly fitted or top-dose-only effect; inactive means flat fitted curve, though single readings scatter.
On the % scale 0 is the no-effect control and ±100 the full control effect; potency means the concentration at half of the fitted maximal effect.

The test deals with KB-3-1. In words: Cytotoxic Profiling of Annotated Libraries Using Quantitative High-Throughput Screening (AID 1296008). Further: nearly all actives have a fitted effect of over 60% in size. The following applies: Five cell lines viability, CellTiter-Glo ATP luminescence, 48-72 h; max response: hits give low values. In short, it runs like this:
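Cytotoxicity was measured as CellTiter-Glo ATP luminescence, read after 10 min at room temperature. Compound treatment of the cells lasted 48 or 72 hr at 37 degrees Celsius in a qHTS format.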
As to `CNC(=O)c1c(-c2ccc(F)cc2)oc2cc(N(CCO)S(C)(=O)=O)c(C3CC3)cc12`, the max response was -0.402% (inactive).
Consider `Cc1cnc(Nc2cccc(CN3CCOCC3)c2)nc1Nc1cccc(S(=O)(=O)NC(C)(C)C)c1`, for which the Potency is 2.31 µM (active) and the max response was 6.82% (inactive).
Consider `CS(=O)(=O)c1ccc(C2=C(c3ccccc3)C(=O)OC2)cc1`, for which the max response is 20.7% (inactive) and -2.3% (inactive) and -12.9% (inactive).
For `O=C(O)CCNc1cc(N2CCc3ccccc3CC2)nc(-c2ccccn2)n1`, the max response is -6.65% (inactive) and -1.07% (inactive); the outcome was inactive.
For `CCn1c(-c2nonc2N)nc2cncc(CNC3CCNCC3)c21`, the max response was 3.41% (inactive) and -9.32% (inactive).
In the case of `CC(C)CNc1ccnc(NCc2csc(-c3ccccc3)n2)n1`, the Potency is 14.6 µM (active).
`Cn1c(=O)c(-c2c(Cl)cccc2Cl)cc2cnc(Nc3cccc(C(=O)O)c3)nc21`: the Potency is 4.61 µM (active) and the compound was called inactive.
In the case of `CC1(C)CC(=O)c2c(C(F)(F)F)nn(-c3ccc(C(N)=O)c(NC4CCC(O)CC4)c3)c2C1` (centres undefined), the Potency was 0.105 µM (active).
Regarding `Cc1ccccc1-n1c(Cn2nc(-c3cccc(O)c3)c3c(N)ncnc32)nc2cccc(C)c2c1=O`, the max response was 4.26% (inactive) and -1.18% (inactive).
Consider `COc1cc(Nc2nc3ccccc3nc2NS(=O)(=O)c2ccc(NC(=O)c3ccc(C)c(OC)c3)cc2)cc(OC)c1`, for which the max response was 6.27% (inactive) and the compound was classed as inactive.
With `CC1=C(C(=O)Nc2cc3cn[nH]c3cc2F)C(c2ccc(C(F)(F)F)cc2)CC(=O)N1` (centres undefined), the max response was 1.78% (inactive) and 8.86% (inactive).
In the case of `NC(=O)c1ccc(N(C(N)=O)c2c(F)cccc2F)nc1-c1ccc(F)cc1F`, the max response is 7.33% (inactive) and the result was inactive.
For `Clc1ccc(C2(c3ccc(-c4cn[nH]c4)cc3)CCNCC2)cc1`, the Potency was 16.6 µM (active) and 16.4 µM (active).
In the case of `CC[C@]1(O)C[C@H]2CN(CCC3=c4ccccc4=N[C]3[C@@](C(=O)OC)(c3cc4c(cc3OC)N(C)[C@H]3[C@@](O)(C(N)=O)[C@H](O)[C@]5(CC)C=CCN6CC[C@]43[C@@H]65)C2)C1`, the Potency is 0.0059 µM (active).
Take `NS(=O)(=O)c1cc(Cl)c(Cl)c(S(N)(=O)=O)c1`: the max response was 1.19% (inactive) and 6.82% (inactive) and 0.356% (inactive).
In the case of `C[C@H](c1ccc(F)cc1CCCC(=O)O)N(c1cc(F)ccc1F)S(=O)(=O)c1ccc(Cl)cc1`, the max response was -5.45% (inactive) and 4.45% (inactive).
Take `COc1nccc(-c2c(-c3ccc(F)cc3)ncn2C2CCC(O)CC2)n1` (centres undefined): the outcome was inactive.
For `CC(C)(OCc1nn(Cc2ccccc2)c2ccccc12)C(=O)O`, the max response is 5.01% (inactive) and 9.63% (inactive).
Still for that read-out and setting: the result for `COc1ccc(CCC(=O)Nc2nc3ccc(Cl)cc3s2)cc1OC` reads -8.12% (inactive) and -15.4% (inactive); that for `c1cc(OCCN2CCCCC2)cc(-c2n[nH]c3ccc(-c4ncn[nH]4)cc23)c1`, -21.9% (inactive).
With `CCN1CCN(c2ccc(Nc3cc(N(C)C(=O)Nc4c(Cl)c(OC)cc(OC)c4Cl)ncn3)cc2)CC1`, the Potency was 23.1 µM (active) and the max response is 8.02% (inactive).
Take `CN(C)c1nc(Cc2ccc(NC(=O)c3ccc(C(F)(F)F)cc3)cc2)nc(N(C)C)c1CC(=O)O`: the max response was 4.62% (inactive) and the call was inactive.
As to `CN1c2ccccc2C(=O)N2CCc3c([nH]c4ccccc34)C21` (centres undefined), the Potency is 5.17 µM (active) and the max response is 1.03% (inactive).
For `Cc1ccccc1C(C(=O)NC1CCCCC1)N(C(=O)CNc1ccc(C#N)cc1)c1cccc(F)c1` (centres undefined), the max response was 5.31% (inactive) and the result was inactive.
With `Cc1ccc2c(c1)c1c(n2CCc2ccc(C)nc2)CCN(C)C1`, the max response was 2.15% (inactive).
Consider `C[C@@]1(c2cc(-c3cncnc3)c(F)cc2F)CCSC(N)=N1`, for which the max response is -3.27% (inactive) and the compound was called inactive.
Regarding `Cc1cnc(-c2cc(N3CCN(C(=O)CCS(C)(=O)=O)CC3)ncc2Cl)c(C)c1`, the max response is 3.56% (inactive) and 2.16% (inactive).
With `CCN1C[C@H](C)n2c(c(O)c3c(=O)n(Cc4ccc(F)c(Cl)c4)nc(C(=O)NC)c32)C1=O`, the max response was 3.26% (inactive) and 8.63% (inactive); the compound was classed as inactive.
Consider `CNc1nc(Nc2ccc(C(=O)N3CCOCC3)cc2OC)ncc1Cl`, for which the max response was -5.95% (inactive) and the call was inactive.
As to `CC1CCN(c2cc(N3CCN(C)CC3)ccc2NC(=O)c2cc(C#N)c[nH]2)CC1`, the max response is 9% (inactive) and 4.39% (inactive).
For `Cc1cc2c(cc1C1(c3ccc(C(=O)O)cn3)CC1)C(C)(C)CCC2(C)C`, the max response was 4.32% (inactive) and the result was inactive.
With `c1ccc(CNc2nc(N3CCOc4ccccc43)nc3c2CCCC3)cc1`, the max response is 8.67% (inactive) and -13.6% (inactive).
Still for that read-out and setting: the result for `COc1ccnc(CS(=O)c2nc3ccc(OC(F)F)cc3[nH]2)c1OC` (centres undefined) reads -0.194% (inactive) and 5.88% (inactive).
Consider `O=C(CO)N1CCC(c2[nH]nc(-c3ccc(Cl)cc3)c2-c2ccncn2)CC1`, for which the max response was 6.51% (inactive) and the outcome was inactive.
For `COc1nc(C)cnc1NS(=O)(=O)c1cccnc1-c1ccc(-c2nnco2)cc1` the same measures were -0.147% (inactive) and “inactive”.
As for `CCCCn1c(=O)n(Cc2ccccc2F)c(=O)c2[nH]c(Cc3ccc(NC(C)=O)cc3)nc21`, the max response was -6.11% (inactive) and the call was inactive.
Consider `COC(=O)N1CCN(Cc2cccc(NC(=O)Nc3ccc(C)nc3)c2F)CC1`, for which the max response is -23.5% (inactive).
Consider `Nc1ccc(-c2ccc3ncc4ccc(=O)n(-c5cccc(C(F)(F)F)c5)c4c3c2)cn1`, for which the Potency was 4.2 nM (active) and 65.1 nM (active).

These data come from PubChem BioAssay (NCATS).
